Records with an inconclusive call do not appear. Entries that show only a call come without a potency. The source made the active and inactive calls. The call rests on the fitted dose curve; in most records, active means well fitted curve in the direction sought with a large enough effect; inconclusive means small, poorly fitted or top-dose-only effect, or another doubt; inactive means no such curve, though single readings can be large; an effect the other way counts as inactive or inconclusive.
How the values were obtained:
[1] = target: Rap guanine nucleotide exchange factor 3 (Homo sapiens) (UniProt O95398); test: Confirmatory qHTS for antagonist of cAMP-regulated guanine nucleotide exchange factor 3 (EPAC1) (AID 1645880); conditions: EPAC1 Rap1B-BODIPY-GDP exchange, fluorescence; series mostly up to 115 µM; further: nearly all actives have a fitted effect of over 55% in size; further: potency means the concentration at half of the fitted maximal effect
Procedure, shortened: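 Nucleotide exchange uses 100 nM EPAC1, 250 nM RAP1B-BODIPY-GDP and 50 uM GDP, with compounds in a concentration-titration series. After 5 min at room temperature, fluorescence (480 nm ex/540 nm em) is read every 5 min for 30 min. Data are normalized to control ATA and DMSO.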

[2] = target: Rap guanine nucleotide exchange factor 3 (Homo sapiens) (UniProt O95398); test: Confirmatory qHTS for agonist of cAMP-regulated guanine nucleotide exchange factor 3 (EPAC1) (AID 1645881); conditions: EPAC1 Rap1B BODIPY-GDP exchange fluorescence; series mostly up to 154 µM; further: nearly all actives have a fitted effect of over 75% in size; further: potency means the concentration at half of the fitted maximal effect;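 on activation: EPAC1 catalysed release of BODIPY-GDP from Rap1B seen as fluorescence loss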
[3] = target: Rap guanine nucleotide exchange factor 4 (Homo sapiens) (UniProt Q8WZA2); test: Confirmatory qHTS for agonist of cAMP-regulated guanine nucleotide exchange factor 4 (EPAC2) (AID 1645884); conditions: EPAC2 GEF activity, Rap1B-BODIPY-GDP fluorescence; series mostly up to 154 µM;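 further: nucleotide exchange releases bodipy-GDP from Rap1 and this lowers its fluorescence; nearly all actives have a fitted effect of over 65% in size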; further: potency means the concentration at half of the fitted maximal effect
[4] = target: Rap guanine nucleotide exchange factor 4 (Homo sapiens) (UniProt Q8WZA2); test: Confirmatory qHTS for antagonist of cAMP-regulated guanine nucleotide exchange factor 4 (EPAC2) (AID 1645885); conditions: EPAC2 Rap1B-BODIPY-GDP exchange fluorescence, biochemical; series mostly up to 12.7 µM; further: nearly all actives have a fitted effect of over 25% in size; further: potency means the concentration at half of the fitted maximal effect
[5] = target: Rap guanine nucleotide exchange factor 3 (Homo sapiens) (UniProt O95398); test: Counterscreen qHTS for antagonist of cAMP-regulated guanine nucleotide exchange factor 3 (EPAC1) (AID 1645888); conditions: Rap1B-BODIPY-GDP nucleotide exchange, fluorescence; series mostly up to 154 µM;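 further: fluorescence loss as bound BODIPY-GDP is released from Rap1B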
Procedure, shortened: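 Rap1B-BODIPY-GDP 250 nM + GDP 50 uM; cpds 7-pt, final 9.74 nM–152 uM (activator mode) or from 7.32 nM upwards (inhibitor mode); RT; FI 480/540 nm at 5 and 30 min, then ± cAMP, reread.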

Rap guanine nucleotide exchange factor 4 (Homo sapiens), sequence (Q8WZA2 whole entry, looked up): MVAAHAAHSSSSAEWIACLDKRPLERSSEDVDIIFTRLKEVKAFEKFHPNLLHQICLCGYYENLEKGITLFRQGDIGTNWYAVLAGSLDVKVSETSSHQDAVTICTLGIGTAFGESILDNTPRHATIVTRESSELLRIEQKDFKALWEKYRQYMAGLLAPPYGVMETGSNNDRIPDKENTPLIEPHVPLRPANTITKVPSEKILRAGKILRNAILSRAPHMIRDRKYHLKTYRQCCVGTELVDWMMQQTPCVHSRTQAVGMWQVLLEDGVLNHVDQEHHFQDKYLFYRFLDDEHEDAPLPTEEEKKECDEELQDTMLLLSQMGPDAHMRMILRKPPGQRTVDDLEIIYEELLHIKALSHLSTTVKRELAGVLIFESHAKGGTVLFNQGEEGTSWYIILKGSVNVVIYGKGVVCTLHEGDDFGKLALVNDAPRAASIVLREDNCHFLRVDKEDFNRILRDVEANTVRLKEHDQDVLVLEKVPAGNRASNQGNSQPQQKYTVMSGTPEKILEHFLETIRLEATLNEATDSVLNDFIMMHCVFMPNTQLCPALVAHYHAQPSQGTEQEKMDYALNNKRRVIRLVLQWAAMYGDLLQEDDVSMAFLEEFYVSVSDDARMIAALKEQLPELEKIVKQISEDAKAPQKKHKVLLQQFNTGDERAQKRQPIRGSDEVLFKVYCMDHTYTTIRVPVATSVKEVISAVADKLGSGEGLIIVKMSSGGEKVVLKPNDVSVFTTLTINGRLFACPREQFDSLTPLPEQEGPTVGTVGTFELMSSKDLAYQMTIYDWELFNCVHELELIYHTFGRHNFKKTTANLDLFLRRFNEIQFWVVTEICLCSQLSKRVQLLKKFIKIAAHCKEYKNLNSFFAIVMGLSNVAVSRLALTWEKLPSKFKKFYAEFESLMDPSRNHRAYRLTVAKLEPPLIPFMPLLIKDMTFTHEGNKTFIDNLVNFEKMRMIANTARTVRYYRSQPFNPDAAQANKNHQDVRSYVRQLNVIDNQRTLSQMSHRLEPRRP
Rap guanine nucleotide exchange factor 3 (Homo sapiens), sequence (O95398 whole entry, looked up): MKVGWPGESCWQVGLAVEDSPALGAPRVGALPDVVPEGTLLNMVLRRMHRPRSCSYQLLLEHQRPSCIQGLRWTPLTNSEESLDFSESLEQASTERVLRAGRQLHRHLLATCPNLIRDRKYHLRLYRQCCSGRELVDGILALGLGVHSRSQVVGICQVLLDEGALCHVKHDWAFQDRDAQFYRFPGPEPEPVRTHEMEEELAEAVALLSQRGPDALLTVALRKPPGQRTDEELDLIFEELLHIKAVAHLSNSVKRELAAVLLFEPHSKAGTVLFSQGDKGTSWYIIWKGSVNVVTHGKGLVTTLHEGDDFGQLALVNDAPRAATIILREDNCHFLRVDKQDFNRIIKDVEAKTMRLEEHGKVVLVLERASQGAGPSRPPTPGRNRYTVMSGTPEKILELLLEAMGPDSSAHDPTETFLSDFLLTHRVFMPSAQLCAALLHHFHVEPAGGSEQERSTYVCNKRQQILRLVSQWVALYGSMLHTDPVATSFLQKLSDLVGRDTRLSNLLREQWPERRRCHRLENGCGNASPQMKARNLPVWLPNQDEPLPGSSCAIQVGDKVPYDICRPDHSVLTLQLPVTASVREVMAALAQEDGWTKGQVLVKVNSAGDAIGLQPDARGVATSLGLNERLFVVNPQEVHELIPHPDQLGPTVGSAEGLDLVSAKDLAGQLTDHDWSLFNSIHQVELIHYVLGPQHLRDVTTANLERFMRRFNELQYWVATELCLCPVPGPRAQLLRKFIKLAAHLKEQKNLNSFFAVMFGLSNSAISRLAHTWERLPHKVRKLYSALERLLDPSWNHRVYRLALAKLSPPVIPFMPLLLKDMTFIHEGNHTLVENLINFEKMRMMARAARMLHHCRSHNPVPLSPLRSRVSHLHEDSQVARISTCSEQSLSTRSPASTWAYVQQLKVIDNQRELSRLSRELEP

CC(C)OC1(c2ccccc2)OC(=O)c2ccccc21 (stereo not given)
Potency [1]: inactive
Potency [2]: inactive
Potency [3]: inactive
Potency [4]: inactive
Potency [5]: inactive

CC(C)c1ccc(C2NC(=O)c3c(sc4c3CCN(C)C4)N2)cc1 (stereo not given)
Potency [1]: inactive
Potency [2]: inactive
Potency [3]: inactive
Potency [4]: inactive
Potency [5]: inactive

CCc1cc2c(-c3ccccc3)cc(=O)oc2cc1OCC(=O)NCC1CCC(C(=O)O)CC1 (stereo not given)
Potency [1]: inactive
Potency [2]: inactive
Potency [3]: inactive
Potency [4]: inactive
Potency [5]: inactive

CSc1nc2c(c(C(F)(F)F)n1)CC(C)CC2 (stereo not given)
Potency [1]: inactive
Potency [2]: inactive
Potency [3]: inactive
Potency [4]: inactive
Potency [5]: inactive

CCCc1cc(=O)[nH]c(SCC(=O)Nc2sc3c(c2C#N)CCC(C)C3)n1 (stereo not given)
Potency [1]: 89.1 µM (active)
Potency [2]: inactive
activation [3]: 4.56% [at 17.1 µM, percent relative to cAMP agonist control] (inactive)
Potency [4]: 0.135 µM (active)
activity change, negative = inhibition [5]: -6.17% [at 30.8 µM] (inactive)

CC(C)[C@H](NC(=O)NCCc1ccc(F)cc1)C(=O)O
Potency [1]: inactive
Potency [2]: inactive
activation [3]: 8.32% [at 17.1 µM, percent relative to cAMP agonist control] (inactive)
Potency [4]: inactive
activity change, negative = inhibition [5]: -8.58% [at 30.8 µM] (inactive)

CCn1nc([N+](=O)[O-])c(C(C#N)c2nc3cc(C(F)(F)F)ccc3s2)c(Cl)c1=O (stereo not given)
Potency [1]: 12.6 µM (active)
Potency [2]: inactive
activation [3]: 12.4% [at 17.1 µM, percent relative to cAMP agonist control] (inactive)
Potency [4]: inactive
activity change, negative = inhibition [5]: -19.4% [at 30.8 µM] (inactive)

O=C1NN(c2ccccc2)C(=O)/C1=C\c1ccc(-c2cc([N+](=O)[O-])ccc2O)o1
Potency [1]: 37.9 µM (active)
Potency [2]: inactive
Potency [3]: inactive
Potency [4]: 60.1 µM (active)
Potency [5]: inactive

C/C(C/C(C)=C1/SC(=S)NC1=O)=C1\SC(=S)NC1=O
Potency [1]: 1.69 µM (active)
Potency [2]: inactive
Potency [3]: inactive
Potency [4]: 21.3 µM (active)
Potency [5]: inactive

Clc1ccc(CSc2nnc(-c3ccncc3)s2)cc1
Potency [1]: inactive
Potency [2]: inactive
Potency [3]: inactive
Potency [4]: inactive
Potency [5]: inactive

Clc1cccc(Cl)c1C1Nc2cccc3cccc(c23)N1
Potency [1]: inactive
Potency [2]: inactive
Potency [3]: inactive
Potency [4]: inactive
Potency [5]: inactive

CCOC(=O)CSc1nc(C)c2cc(C)c(C)cc2n1
Potency [1]: inactive
Potency [2]: inactive
Potency [3]: inactive
Potency [4]: inactive
Potency [5]: inactive

Fc1cc(F)c(F)c(SCn2cc(Br)cn2)c1F
Potency [1]: inactive
Potency [2]: inactive
activation [3]: 5.6% [at 17.1 µM, percent relative to cAMP agonist control] (inactive)
Potency [4]: inactive
activity change, negative = inhibition [5]: -7.43% [at 30.8 µM] (inactive)

Cc1cc(N)c2cc(NC(=O)/C=C/c3ccccc3Cl)ccc2n1
Potency [1]: 37.9 µM (active)
Potency [2]: 100 µM (active)
Potency [3]: 56.2 µM (active)
Potency [4]: inactive
Potency [5]: inactive

COc1cc(/C=C/CNC[C@H]2O[C@@H](n3cnc4c(=O)[nH]c(N)nc43)[C@H](O)[C@@H]2O)ccc1O
Potency [1]: inactive
Potency [2]: inactive
Potency [3]: inactive
Potency [4]: inactive
Potency [5]: inactive

CCCCCn1c(C)c2c(OCC)cccc(=O)c2c1C
Potency [1]: inactive
Potency [2]: inactive
activation [3]: 7.02% [at 17.1 µM, percent relative to cAMP agonist control] (inactive)
Potency [4]: inactive
activity change, negative = inhibition [5]: 23.1% [at 30.8 µM] (inactive)

O=C1C(=Cc2cn(-c3ccccc3)nc2-c2ccc(OCc3ccccc3)cc2)SC(=S)N1CCS(=O)(=O)O
Potency [1]: 33.8 µM (active)
Potency [2]: inactive
Potency [3]: inactive
Potency [4]: inactive
Potency [5]: inactive

COc1ccc(NC(=O)c2ccc3c(SCC(=O)O)c4c(nc3c2)CCCC4)c(OC)c1
Potency [1]: 75.7 µM (active)
Potency [2]: inactive
Potency [3]: inactive
Potency [4]: inactive
Potency [5]: inactive

CCCCCCOC(=O)C(C#N)c1nc2ccccc2nc1N1CCOCC1 (stereo not given)
Potency [1]: 75.7 µM (active)
Potency [2]: inactive
Potency [3]: inactive
Potency [4]: 75.7 µM (active)
Potency [5]: inactive

CC1(C(=O)NS(=O)(=O)c2cccc(Cl)c2)CCN1C(=O)C1(c2ccc(Cl)cc2)CC1 (stereo not given)
Potency [1]: 31.6 µM (active)
Potency [2]: inactive
activation [3]: 2.34% [at 17.1 µM, percent relative to cAMP agonist control] (inactive)
Potency [4]: inactive
activity change, negative = inhibition [5]: -16.3% [at 30.8 µM] (inactive)

COC(=O)c1cc2occc2n1Cc1ccc(F)cc1Cl
Potency [1]: inactive
Potency [2]: inactive
Potency [3]: inactive
Potency [4]: inactive
Potency [5]: inactive

O=C(Nc1ccccc1C(F)(F)F)N1CCC(CN2CCc3ccccc3C2)CC1
Potency [1]: inactive
Potency [2]: inactive
Potency [3]: inactive
Potency [4]: inactive
Potency [5]: inactive

Cc1ccc(Cl)c2sc(N3CCN(C(=O)c4ccco4)CC3)nc12
Potency [1]: inactive
Potency [2]: inactive
activation [3]: 3.67% [at 17.1 µM, percent relative to cAMP agonist control] (inactive)
Potency [4]: inactive
activity change, negative = inhibition [5]: -12.9% [at 30.8 µM] (inactive)

Cc1ccccc1NC1=C/C(=N\S(=O)(=O)c2ccc(C(=O)O)cc2)c2ccccc2C1=O
Potency [1]: 14.1 µM (active)
Potency [2]: inactive
activation [3]: 1.42% [at 17.1 µM, percent relative to cAMP agonist control] (inactive)
Potency [4]: inactive
activity change, negative = inhibition [5]: -15% [at 30.8 µM] (inactive)

COc1cc(CNn2cnnc2)ccc1OCC(=O)NC(C)(C)C
Potency [1]: inactive
Potency [2]: inactive
Potency [3]: inactive
Potency [4]: inactive
Potency [5]: inactive

CC1(C(=O)NS(=O)(=O)c2cccs2)CCN1C(=O)C1(c2ccc(Cl)cc2)CCC1 (stereo not given)
Potency [1]: 15.8 µM (active)
Potency [2]: inactive
activation [3]: 1.54% [at 17.1 µM, percent relative to cAMP agonist control] (inactive)
Potency [4]: inactive
activity change, negative = inhibition [5]: -14.6% [at 30.8 µM] (inactive)

O=C(NN1C(=O)/C(=C/c2ccc(O)c(O)c2)SC1=S)c1ccccc1
Potency [1]: 7.57 µM (active)
Potency [2]: inactive
Potency [3]: inactive
Potency [4]: inactive
Potency [5]: inactive

COc1ccc(C2=NN(c3nc4ccccc4s3)C(=O)C2)cc1
Potency [1]: 75.7 µM (active)
Potency [2]: inactive
Potency [3]: inactive
Potency [4]: inactive
Potency [5]: inactive

CCOc1ccc(CCNC(=O)c2ccc3c(=O)[nH]c4c(C(=O)NC(C)C)sc(=S)n4c3c2)cc1
Potency [1]: 21.3 µM (active)
Potency [2]: inactive
Potency [3]: inactive
Potency [4]: inactive
Potency [5]: inactive

Cc1ccc2cc(CN(Cc3ccco3)C(=O)c3ccco3)c3nnnn3c2c1
Potency [1]: inactive
Potency [2]: inactive
Potency [3]: inactive
Potency [4]: 75.7 µM (active)
Potency [5]: inactive

Nc1c(C(=O)Nc2ccc3c(c2)OCCO3)nnn1Cc1cccc(Br)c1
Potency [1]: inactive
Potency [2]: inactive
activation [3]: 11.4% [at 17.1 µM, percent relative to cAMP agonist control] (inactive)
Potency [4]: inactive
activity change, negative = inhibition [5]: -24.5% [at 30.8 µM] (inactive)

Cc1ccnc(NS(=O)(=O)c2ccc(NC(=O)Cc3c(F)cccc3Cl)cc2)n1
Potency [1]: inactive
Potency [2]: inactive
Potency [3]: inactive
Potency [4]: inactive
Potency [5]: inactive

COc1ccc(C(Sc2ccccc2)c2ccccc2)cc1OC (stereo not given)
Potency [1]: inactive
Potency [2]: inactive
Potency [3]: inactive
Potency [4]: 21.3 µM (active)
Potency [5]: inactive

O=C1NC(=O)C2(CCC(C(=O)O)C2)N1 (stereo not given)
Potency [1]: inactive
Potency [2]: inactive
activation [3]: 11.7% [at 17.1 µM, percent relative to cAMP agonist control] (inactive)
Potency [4]: inactive
activity change, negative = inhibition [5]: 14.4% [at 30.8 µM] (inactive)

CCCc1cc(C(=O)Nc2ccccc2C(=O)OC)no1
Potency [1]: inactive
Potency [2]: inactive
Potency [3]: inactive
Potency [4]: inactive
Potency [5]: inactive

Cc1cccc(C)c1Nc1c(-c2ccccc2F)nc2cccc(C)n12
Potency [1]: 75.7 µM (active)
Potency [2]: inactive
Potency [3]: inactive
Potency [4]: inactive
Potency [5]: inactive

CCOc1ccc(C2=CC(c3cccc(Br)c3)n3c(nc4ccccc43)N2)cc1Cl (stereo not given)
Potency [1]: inactive
Potency [2]: inactive
Potency [3]: inactive
Potency [4]: inactive
Potency [5]: inactive

CC1(C)Cc2c(C#N)c(N3CCN(C(=O)c4ccccc4Cl)CC3)nc(-c3ccco3)c2CS1
Potency [1]: 26.9 µM (active)
Potency [2]: inactive
Potency [3]: inactive
Potency [4]: inactive
Potency [5]: inactive

COc1ccc(S(=O)(=O)N2CCOC23CCN(S(=O)(=O)c2ccc(F)cc2C)CC3)cc1
Potency [1]: inactive
Potency [2]: inactive
Potency [3]: inactive
Potency [4]: inactive
Potency [5]: inactive

Clc1ccc2nc(C3CCCCC3)c(CC3CCCCC3)n2c1
Potency [1]: inactive
Potency [2]: inactive
activation [3]: -3.07% [at 17.1 µM, percent relative to cAMP agonist control] (inactive)
Potency [4]: inactive
activity change, negative = inhibition [5]: -0.327% [at 30.8 µM] (inactive)

COCCCN1C(=O)C(CC(=O)NCc2cccc3ccccc23)CC(C(=O)N2CCCCCC2)=C1C (stereo not given)
Potency [1]: inactive
Potency [2]: inactive
Potency [3]: inactive
Potency [4]: inactive
Potency [5]: inactive

Oc1ccc(Br)cc1C=Nc1cccn2cc(-c3ccccc3)nc12
Potency [1]: 84.9 µM (active)
Potency [2]: inactive
Potency [3]: inactive
Potency [4]: 75.7 µM (active)
Potency [5]: inactive

COc1ccc(OC)c(-c2nc3c(C#N)c[nH]n3c2NC2CCCCC2)c1
Potency [1]: inactive
Potency [2]: inactive
Potency [3]: inactive
outcome [4]: inactive [at 12.7 µM]
Potency [5]: inactive

CC[n+]1c(/C=C/C=C/N(C(C)=O)c2ccccc2)sc2cc(OC)ccc21
Potency [1]: inactive
Potency [2]: 100 µM (active)
Potency [3]: 112 µM (active)
Potency [4]: inactive
Potency [5]: inactive

Reference: PubChem BioAssay (NCATS)
